Reference: PubChem BioAssay (Tox21)
Several values for one entry are separate records, joined by “and”; a condition that tells them apart may be missing. Equal entries are not always repeated. Records with an inconclusive call do not appear. A call without a number means that no potency is given here. Some compounds were tested as several samples or in several runs, with calls that do not always agree. Activity calls are given as the source filed them. The call rests on the fitted dose curve; in most records, active means well fitted curve in the direction sought with a large enough effect in the repeat runs; inconclusive means weak or mixed curves; inactive means no such curve, though single readings can be large; an effect the other way counts as inactive or inconclusive.

Experiments:
[1] = Human pregnane X receptor (PXR) small molecule agonists, qHTS cell viability counter screen (AID 1346977); further: nearly all actives have a fitted effect of over 50% in size
How it was run: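 After a 5hr pre-incubation, PXR-Luc HepG2 cells received compounds plus positive control in DMSO and were kept 24hr at 37C. Cell viability was quantified by fluorescence from CellTiter-Fluor added for the final hour.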

[2] = Caspase-3/7 induction in HepG2 cells by small molecules, qHTS assay (AID 1346978); further: nearly all actives have a fitted effect of over 15% in size
How it was run: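 Wild-type HepG2 cells, 2,000/well, settled 5 hr at 37 C and 5% CO2, then compound-treated for 17 hr; caspase-3/7 activity read by luminescent Caspase-Glo 3/7 after 30 min at room temperature.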

[3] = Caspase-3/7 induction in CHO-K1 cells by small molecules, qHTS cell viability counter screen (AID 1346979); further: nearly all actives have a fitted effect of over 35% in size; further: potency means the concentration at half of the fitted maximal effect
How it was run: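 Multiplexed with Caspase-Glo 3/7 in CHO-K1 cells, this counter screen added CellTiter-Fluor after 16hr of compound exposure and recorded fluorescence 1hr later.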

[4] = Caspase-3/7 induction in CHO-K1 cells by small molecules, qHTS assay (AID 1346980); further: nearly all actives have a fitted effect of over 15% in size
How it was run: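 Wild-type CHO-K1 cells exposed to compounds for 17hr at 37 C, 5% CO2. Caspase-3/7 activity then measured by Caspase-Glo 3/7 luminescence after 30min at room temperature.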

[5] = Caspase-3/7 induction in HepG2 cells by small molecules, qHTS cell viability counter screen (AID 1346981); further: series mostly up to about 92 µM; nearly all actives have a fitted effect of over 30% in size
How it was run: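 Wild-type HepG2 cells (2,000/well) were allowed to settle for 5 hr at 37 C, 5% CO2, then dosed with compounds in DMSO by pin transfer. After 16 hr at 37 C, CellTiter-Fluor was added and fluorescence read 1 hr later.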

[6] = biological target: Nuclear receptor subfamily 1 group I member 2 (Homo sapiens) (UniProt O75469); test: Human pregnane X receptor (PXR) small molecule agonists, qHTS assay (AID 1346982); further: nearly all actives have a fitted effect of over 35% in size; further: potency means the concentration at half of the fitted maximal effect
How it was run: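 PXR-Luc HepG2 cells (CYP3A4 promoter-driven luciferase) were seeded in medium with 5% charcoal-stripped FBS, left 5 hr at 37 C, then exposed to compounds in DMSO for 24 hr. Luminescence was read after ONE-Glo addition.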

[7] = biological target: Cytochrome P450 2D6 (Homo sapiens) (UniProt P10635); test: Cytochrome P450 Family 2 Subfamily D Member 6 (CYP2D6) small molecule antagonists: luciferase reporter qHTS assay (AID 1671196); further: nearly all actives have a fitted effect of over 50% in size; further: potency means the concentration at half of the fitted maximal effect
How it was run: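 CYP2D6 enzyme–substrate mix was held with compound for 10 min at room temperature, then NADPH regeneration solution was added and the reaction ran 1 h at room temperature. Luciferin product was detected by luminescence after 20 min with detection reagent.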

[8] = biological target: Cytochrome P450 2C19 (Homo sapiens) (UniProt P33261); test: Cytochrome P450 Family 2 Subfamily C Member 19 (CYP2C19) small molecule antagonists: luciferase reporter qHTS assay (AID 1671197); further: nearly all actives have a fitted effect of over 65% in size; further: potency means the concentration at half of the fitted maximal effect
How it was run: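 Light output is proportional to CYP2C19 activity: proluciferin substrate is converted to luciferin, then detected by a luciferin detection reagent that also stops the 1 h, 37C NADPH-driven reaction. Ketoconazole serves as positive control.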

[9] = biological target: Cytochrome P450 2C9 (Homo sapiens) (UniProt P11712); test: Cytochrome P450 Family 2 Subfamily C Member 9 (CYP2C9) small molecule antagonists: luciferase reporter qHTS assay (AID 1671198); further: nearly all actives have a fitted effect of over 50% in size; further: potency means the concentration at half of the fitted maximal effect
How it was run: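 P450-Glo proluciferin substrate with CYP2C9 enzyme; 10 min RT preincubation, then NADPH regeneration 1 h at 37C; luciferin detection reagent 20 min RT, luminescence in relative luminescence units.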

[10] = biological target: Cytochrome P450 1A2 (Homo sapiens) (UniProt P05177); test: Cytochrome P450 Family 1 Subfamily A Member 2 (CYP1A2) small molecule antagonists: luciferase reporter qHTS assay (AID 1671199); further: nearly all actives have a fitted effect of over 50% in size; further: potency means the concentration at half of the fitted maximal effect
How it was run: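 Human CYP1A2 activity measured with a P450-Glo proluciferin substrate; compounds in DMSO preincubated 10 min at room temperature with enzyme-substrate mix, then NADPH regeneration system added for 1 h. Luciferin detection reagent, 20 min, luminescence read.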

[11] = biological target: Cytochrome P450 3A4 (Homo sapiens) (UniProt P08684); test: Cytochrome P450 Family 3 Subfamily A Member 4 (CYP3A4) small molecule antagonists: luciferase reporter qHTS assay (AID 1671201); further: nearly all actives have a fitted effect of over 50% in size; further: potency means the concentration at half of the fitted maximal effect
How it was run: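 Room-temperature assay throughout: 10 min compound–enzyme/substrate preincubation, 1 h reaction after NADPH regeneration solution, 20 min detection. Luciferin formed from proluciferin substrate is quantified by luminescence.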

[12] = biological target: Voltage-gated inwardly rectifying potassium channel KCNH2 (Homo sapiens) (UniProt Q12809); test: Human Ether-a-go-go-Related Gene (hERG) channel small molecule antagonists: fluorescence cell-based qHTS assay (AID 1671200)
How it was run: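 Cell line hERG-U2OS; dye FluxOR II, 1 h RT dark; Tl+ stimulus; ex 480/em 540 nm, read each second for 2 min.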

[13] = biological target: Nuclear receptor subfamily 1 group I member 2 (Rattus norvegicus) (UniProt Q9R1A7); test: Rat pregnane X receptor (rPXR) activation by small molecules, qHTS assay (AID 1346983); details: rPXR luciferase reporter cells, One-Glo luminescence, 24 h; max activation: stronger effect = higher value; further: nearly all actives have a fitted effect of over 20% in size
How it was run: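 Cell-based rPXR activation assay: rPXR cells, 2,000 per well, rested 5hr at 37 C, then exposed to compounds in DMSO for 24 hr at 37 C. Luciferase activity read by One-Glo luminescence after 30 min at room temperature.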

[14] = biological target: Nuclear receptor subfamily 1 group I member 2 (Homo sapiens) (UniProt O75469); test: CYP3A4 induction through human pregnane X receptor (PXR) by small molecules, qHTS assay (AID 1346984); further: nearly all actives have a fitted effect of over 40% in size
How it was run: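 DPX-2 cells (HepG2 co-transfected with PXR and CYP3A4 promoter-luciferase) treated with compounds 24 h at 37C; luciferin-IPA CYP3A4 substrate 3uM final added for 3 h, then One-Glo; luminescence read. qHTS format.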

[15] = biological target: Nuclear receptor subfamily 1 group I member 2 (Homo sapiens) (UniProt O75469); test: Human pregnane X receptor (PXR) activation by small molecules, qHTS assay (AID 1346985); further: nearly all actives have a fitted effect of over 40% in size; further: potency means the concentration at half of the fitted maximal effect
How it was run: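 DPX-2 cells (HepG2 co-transfected with a PXR response element and a CYP3A4-promoter luciferase construct) were seeded at 2,000 per well, rested 5 hr at 37C, then exposed to DMSO-dissolved compounds for 24 hr. Activation was read as luciferase luminescence.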

Sequence of Cytochrome P450 2C19 (Homo sapiens) (P33261 whole entry, looked up): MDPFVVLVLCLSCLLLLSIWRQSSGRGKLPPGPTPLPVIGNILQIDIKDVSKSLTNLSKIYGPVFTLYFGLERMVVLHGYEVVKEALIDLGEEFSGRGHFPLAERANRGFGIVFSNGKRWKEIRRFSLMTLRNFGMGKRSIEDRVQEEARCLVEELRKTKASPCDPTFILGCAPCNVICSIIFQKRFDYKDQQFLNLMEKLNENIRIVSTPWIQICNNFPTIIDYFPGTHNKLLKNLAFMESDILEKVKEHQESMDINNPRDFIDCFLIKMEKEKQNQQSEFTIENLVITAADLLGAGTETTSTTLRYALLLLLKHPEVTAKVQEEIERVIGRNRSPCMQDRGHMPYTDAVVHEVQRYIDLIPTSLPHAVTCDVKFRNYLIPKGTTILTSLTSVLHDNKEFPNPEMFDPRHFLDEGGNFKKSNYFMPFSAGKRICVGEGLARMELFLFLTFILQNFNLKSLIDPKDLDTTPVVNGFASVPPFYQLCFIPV
Sequence of Cytochrome P450 2D6 (Homo sapiens) (P10635 whole entry, looked up): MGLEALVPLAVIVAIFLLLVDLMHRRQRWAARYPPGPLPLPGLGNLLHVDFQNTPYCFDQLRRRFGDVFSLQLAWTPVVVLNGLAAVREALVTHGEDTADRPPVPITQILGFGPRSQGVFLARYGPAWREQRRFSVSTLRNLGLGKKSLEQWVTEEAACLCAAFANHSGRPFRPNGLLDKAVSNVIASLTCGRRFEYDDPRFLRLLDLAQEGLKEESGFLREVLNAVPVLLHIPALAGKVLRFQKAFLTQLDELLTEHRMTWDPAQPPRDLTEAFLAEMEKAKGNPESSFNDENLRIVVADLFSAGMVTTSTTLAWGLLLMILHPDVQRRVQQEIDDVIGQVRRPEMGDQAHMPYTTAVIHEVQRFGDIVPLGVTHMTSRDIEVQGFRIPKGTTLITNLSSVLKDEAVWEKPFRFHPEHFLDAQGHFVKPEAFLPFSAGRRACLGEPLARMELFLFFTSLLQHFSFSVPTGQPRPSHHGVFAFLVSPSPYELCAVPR
Sequence of Cytochrome P450 3A4 (Homo sapiens) (P08684 whole entry, looked up): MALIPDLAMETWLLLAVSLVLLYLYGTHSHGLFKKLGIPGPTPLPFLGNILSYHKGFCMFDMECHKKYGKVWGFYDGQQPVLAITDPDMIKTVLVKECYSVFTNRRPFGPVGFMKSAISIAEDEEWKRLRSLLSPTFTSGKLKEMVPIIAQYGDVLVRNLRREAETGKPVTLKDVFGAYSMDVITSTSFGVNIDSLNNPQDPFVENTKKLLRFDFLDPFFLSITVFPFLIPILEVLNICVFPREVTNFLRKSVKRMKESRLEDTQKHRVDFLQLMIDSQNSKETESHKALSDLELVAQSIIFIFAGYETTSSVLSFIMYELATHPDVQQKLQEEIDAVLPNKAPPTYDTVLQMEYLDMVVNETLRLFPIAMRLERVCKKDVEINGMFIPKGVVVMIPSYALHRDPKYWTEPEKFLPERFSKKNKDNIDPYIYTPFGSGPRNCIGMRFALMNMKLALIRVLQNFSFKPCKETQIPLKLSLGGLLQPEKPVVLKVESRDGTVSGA
Sequence of Nuclear receptor subfamily 1 group I member 2 (Homo sapiens) (O75469 whole entry, looked up): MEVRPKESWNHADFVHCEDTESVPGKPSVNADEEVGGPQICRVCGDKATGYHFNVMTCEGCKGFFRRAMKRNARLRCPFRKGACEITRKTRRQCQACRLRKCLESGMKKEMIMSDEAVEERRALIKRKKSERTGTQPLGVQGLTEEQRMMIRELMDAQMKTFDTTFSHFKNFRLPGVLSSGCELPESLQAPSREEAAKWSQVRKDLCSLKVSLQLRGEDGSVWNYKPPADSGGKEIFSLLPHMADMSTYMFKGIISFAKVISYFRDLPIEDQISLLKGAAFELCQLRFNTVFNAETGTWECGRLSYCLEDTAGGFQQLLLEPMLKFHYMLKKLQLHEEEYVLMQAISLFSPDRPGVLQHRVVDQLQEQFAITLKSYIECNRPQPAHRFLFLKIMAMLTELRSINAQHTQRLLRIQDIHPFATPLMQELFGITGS
Sequence of Cytochrome P450 1A2 (Homo sapiens) (P05177 whole entry, looked up): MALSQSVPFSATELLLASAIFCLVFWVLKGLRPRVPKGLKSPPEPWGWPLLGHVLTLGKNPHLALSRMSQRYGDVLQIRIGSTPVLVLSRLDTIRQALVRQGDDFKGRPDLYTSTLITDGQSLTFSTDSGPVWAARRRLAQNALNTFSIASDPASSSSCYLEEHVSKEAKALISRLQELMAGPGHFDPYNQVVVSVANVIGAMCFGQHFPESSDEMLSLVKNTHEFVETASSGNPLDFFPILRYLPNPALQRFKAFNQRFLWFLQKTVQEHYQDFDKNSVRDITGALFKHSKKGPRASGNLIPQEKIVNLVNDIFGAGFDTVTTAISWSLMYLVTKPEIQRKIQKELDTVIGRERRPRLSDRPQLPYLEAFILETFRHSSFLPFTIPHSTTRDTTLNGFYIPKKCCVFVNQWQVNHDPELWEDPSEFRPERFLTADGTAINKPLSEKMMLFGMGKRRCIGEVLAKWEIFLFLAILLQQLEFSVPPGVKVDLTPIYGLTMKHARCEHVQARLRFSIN
Sequence of Voltage-gated inwardly rectifying potassium channel KCNH2 (Homo sapiens) (Q12809 whole entry, looked up): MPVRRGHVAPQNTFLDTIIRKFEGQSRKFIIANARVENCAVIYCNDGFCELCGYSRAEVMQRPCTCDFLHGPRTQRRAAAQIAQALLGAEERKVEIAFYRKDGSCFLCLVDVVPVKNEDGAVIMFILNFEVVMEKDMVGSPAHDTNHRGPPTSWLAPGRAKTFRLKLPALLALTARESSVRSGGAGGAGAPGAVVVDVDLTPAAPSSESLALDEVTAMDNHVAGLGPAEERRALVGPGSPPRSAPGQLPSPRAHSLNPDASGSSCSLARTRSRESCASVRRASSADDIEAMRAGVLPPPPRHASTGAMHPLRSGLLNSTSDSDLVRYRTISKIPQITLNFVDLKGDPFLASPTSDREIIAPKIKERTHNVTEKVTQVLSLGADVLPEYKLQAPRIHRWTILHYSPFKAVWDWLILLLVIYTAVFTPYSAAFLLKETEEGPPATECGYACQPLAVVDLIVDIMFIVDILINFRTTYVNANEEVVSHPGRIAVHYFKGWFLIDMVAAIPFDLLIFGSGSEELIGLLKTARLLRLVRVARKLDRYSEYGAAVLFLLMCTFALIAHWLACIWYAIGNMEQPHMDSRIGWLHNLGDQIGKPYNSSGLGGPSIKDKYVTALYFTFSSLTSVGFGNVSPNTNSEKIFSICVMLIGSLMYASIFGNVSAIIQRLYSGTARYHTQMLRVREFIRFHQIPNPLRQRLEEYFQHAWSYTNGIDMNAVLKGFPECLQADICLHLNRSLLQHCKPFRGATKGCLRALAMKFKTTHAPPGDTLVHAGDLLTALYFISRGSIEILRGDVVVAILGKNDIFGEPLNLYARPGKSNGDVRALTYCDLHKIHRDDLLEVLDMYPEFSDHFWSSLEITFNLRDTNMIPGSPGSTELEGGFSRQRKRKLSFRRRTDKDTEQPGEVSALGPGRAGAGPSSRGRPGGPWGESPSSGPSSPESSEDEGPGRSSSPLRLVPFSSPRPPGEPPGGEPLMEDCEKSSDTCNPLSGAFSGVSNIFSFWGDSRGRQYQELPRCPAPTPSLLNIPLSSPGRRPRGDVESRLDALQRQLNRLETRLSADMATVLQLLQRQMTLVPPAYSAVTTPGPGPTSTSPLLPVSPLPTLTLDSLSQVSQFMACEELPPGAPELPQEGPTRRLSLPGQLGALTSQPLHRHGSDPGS
Sequence of Cytochrome P450 2C9 (Homo sapiens) (P11712 whole entry, looked up): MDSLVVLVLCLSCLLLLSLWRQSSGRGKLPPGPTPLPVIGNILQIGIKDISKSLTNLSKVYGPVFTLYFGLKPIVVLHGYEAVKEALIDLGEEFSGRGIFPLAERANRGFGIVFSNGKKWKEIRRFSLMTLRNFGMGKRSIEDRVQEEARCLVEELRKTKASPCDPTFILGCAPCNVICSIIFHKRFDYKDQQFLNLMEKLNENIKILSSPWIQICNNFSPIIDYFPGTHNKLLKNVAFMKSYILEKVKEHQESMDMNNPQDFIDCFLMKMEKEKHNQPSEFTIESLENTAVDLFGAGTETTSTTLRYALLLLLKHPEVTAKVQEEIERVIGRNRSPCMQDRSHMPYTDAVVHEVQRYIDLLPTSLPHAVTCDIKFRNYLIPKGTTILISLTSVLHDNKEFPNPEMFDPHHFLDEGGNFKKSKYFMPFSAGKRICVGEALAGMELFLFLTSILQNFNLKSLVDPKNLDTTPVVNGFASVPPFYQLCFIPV
Sequence of Nuclear receptor subfamily 1 group I member 2 (Rattus norvegicus) (Q9R1A7 whole entry, looked up): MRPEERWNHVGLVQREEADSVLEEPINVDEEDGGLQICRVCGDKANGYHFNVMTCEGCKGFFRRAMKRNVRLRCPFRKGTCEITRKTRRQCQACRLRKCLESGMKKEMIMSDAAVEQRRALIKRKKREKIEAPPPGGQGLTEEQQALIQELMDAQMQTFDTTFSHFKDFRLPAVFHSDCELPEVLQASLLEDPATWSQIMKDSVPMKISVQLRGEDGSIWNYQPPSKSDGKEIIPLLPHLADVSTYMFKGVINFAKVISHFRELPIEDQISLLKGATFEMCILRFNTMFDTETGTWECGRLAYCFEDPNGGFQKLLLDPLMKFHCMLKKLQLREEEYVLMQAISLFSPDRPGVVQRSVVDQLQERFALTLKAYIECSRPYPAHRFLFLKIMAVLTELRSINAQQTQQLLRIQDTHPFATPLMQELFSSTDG

Row | SMILES | Potency [1] | Potency [2] | Potency [3] | outcome [4] | Potency [5] | Potency [6] | Potency [7] | Potency [8] | Potency [9] | Potency [10] | Potency [11] | Potency [12] | max activation [13] | Potency [14] | Potency [15]
1 | CC1=C(/C=C/C(C)=C/C=C/C(C)=C/C(=O)O)C(C)(C)CCC1 | inactive | inactive | 68.5 µM (active) and inactive | inactive | inactive | 54.5 µM (active) and 61.1 µM (active) and 33.5 µM (active) | inactive | 20 µM (active) and 35.5 µM (active) | 71.1 µM (active) and 39.9 µM (active) and 34.7 µM (active) | inactive | 35.6 µM (active) and 28.2 µM (active) |  |  |  | 
2 | COc1cc2c(c(OC)c1OC)-c1ccc(OC)c(=O)cc1[C@@H](NC(C)=O)CC2 | inactive | inactive | 381 nM (active) and 43.3 nM (active) and 298 nM (active) | inactive | inactive | 2.14 µM (active) and 5.4 nM (active) | inactive | inactive | inactive |  |  | inactive |  |  | 
3 | CC(=O)/C=C/C1=C(C)CCCC1(C)C | inactive | inactive | inactive | inactive | inactive | 55.5 µM (active) and 17.2 µM (active) and 21.7 µM (active) | inactive | 40.7 µM (active) and 39.9 µM (active) and 71 µM (active) |  | inactive | 35.6 µM (active) | inactive |  |  | 
4 | COC(=O)c1ccc(C=O)cc1 | inactive | inactive | inactive | inactive | inactive | inactive | inactive | 71 µM (active) and inactive | inactive | 42.3 µM (active) | inactive | inactive |  |  | 
5 | C[C@]12CC[C@@H]3c4ccc(O)cc4C[C@@H](CCCCCCCCCS(=O)CCCC(F)(F)C(F)(F)F)[C@H]3[C@@H]1CC[C@@H]2O (stereo partly specified) | inactive | inactive |  | inactive | inactive |  | inactive | 7.1 µM (active) and 10.5 µM (active) and 6.92 µM (active) | 2.83 µM (active) and 3.32 µM (active) and 2.75 µM (active) | inactive | 2 µM (active) and 1.86 µM (active) and 1.55 µM (active) | inactive |  |  | 
6 | COc1cc(O)c(C(=O)c2ccccc2)cc1S(=O)(=O)O |  | inactive | inactive and 13.3 µM (active) | inactive | inactive | inactive | inactive | 78.8 µM (active) and inactive | inactive | inactive | inactive | inactive | -1.72% (inactive) | inactive | inactive
7 | Cc1ccc(O)c(-n2nc3ccccc3n2)c1 |  | inactive | inactive | inactive | inactive | 27.1 µM (active) and 27.3 µM (active) and 23.7 µM (active) | 31.5 µM (active) and 35.6 µM (active) and 30.9 µM (active) | 7.05 µM (active) and 10 µM (active) | 8.87 µM (active) and 7.1 µM (active) and 8.71 µM (active) | 2.23 µM (active) and 1.42 µM (active) and 2.57 µM (active) | 22.3 µM (active) and 25.2 µM (active) |  | -1.88% (inactive) | inactive | 14.1 µM (active)
